36 molecules from PubChem BioAssay (Tox21) can be followed below.

Several values for one entry are separate records, joined by “and”; a condition that tells them apart may be missing. Equal values may be shown once. Inconclusive results are not listed. Values without a mark were called inactive. Activity calls are given as the source filed them. The call rests on the fitted dose curve; in most records, active means well fitted curve in the direction sought with a large enough effect in the repeat runs; inconclusive means weak or mixed curves; inactive means no such curve, though single readings can be large; an effect the other way counts as inactive or inconclusive. Starred links: 1 amine or outer side, 2 acyl side, 3 side chain; linkers in the order of their positions; H or OH if unused. Positions of bridges follow the written chain, without caps; N, C: chain ends. Non-standard residues stand in square brackets, D forms with d. Residues, ends and D or L forms follow the SMILES beside them. Chains are numbered I, II in the order given. Actinocin(9to1) = Cc1c2oc3c(C)ccc(C(=O)[*:1])c3nc-2c(C(=O)[*:2])c(N)c1=O; NMeV = CN[C@H](C(=O)O)C(C)C; Sar = CNCC(=O)O
Further: nearly all actives have a fitted effect of over 50% in size.
On the % scale 0 is the no-effect control and ±100 the full control effect; potency means the concentration at half of the fitted maximal effect.

The target in the first test is Voltage-gated inwardly rectifying potassium channel KCNH2 (Homo sapiens) (UniProt Q12809). The test can be described thus: Human Ether-a-go-go-Related Gene (hERG) channel small molecule antagonists: fluorescence cell-based qHTS assay (AID 1671200).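 On activity change, negative = inhibition: hERG-expressing U2OS cells given a thallium stimulus after FluxOR II dye loading.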 The conditions noted are these: hERG-U2OS cells, FluxOR thallium flux fluorescence; series mostly up to 76.8 µM; activity change, negative = inhibition: at the top concentration. The method, boiled down: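 Kinetic two-minute fluorescence traces, sampled at 1 s, were collected following thallium stimulus of U2OS cells (1000 per well) that had been cultured overnight at 37 C and loaded with FluxOR II.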
Sequence of Voltage-gated inwardly rectifying potassium channel KCNH2 (Homo sapiens) (Q12809 whole entry, looked up): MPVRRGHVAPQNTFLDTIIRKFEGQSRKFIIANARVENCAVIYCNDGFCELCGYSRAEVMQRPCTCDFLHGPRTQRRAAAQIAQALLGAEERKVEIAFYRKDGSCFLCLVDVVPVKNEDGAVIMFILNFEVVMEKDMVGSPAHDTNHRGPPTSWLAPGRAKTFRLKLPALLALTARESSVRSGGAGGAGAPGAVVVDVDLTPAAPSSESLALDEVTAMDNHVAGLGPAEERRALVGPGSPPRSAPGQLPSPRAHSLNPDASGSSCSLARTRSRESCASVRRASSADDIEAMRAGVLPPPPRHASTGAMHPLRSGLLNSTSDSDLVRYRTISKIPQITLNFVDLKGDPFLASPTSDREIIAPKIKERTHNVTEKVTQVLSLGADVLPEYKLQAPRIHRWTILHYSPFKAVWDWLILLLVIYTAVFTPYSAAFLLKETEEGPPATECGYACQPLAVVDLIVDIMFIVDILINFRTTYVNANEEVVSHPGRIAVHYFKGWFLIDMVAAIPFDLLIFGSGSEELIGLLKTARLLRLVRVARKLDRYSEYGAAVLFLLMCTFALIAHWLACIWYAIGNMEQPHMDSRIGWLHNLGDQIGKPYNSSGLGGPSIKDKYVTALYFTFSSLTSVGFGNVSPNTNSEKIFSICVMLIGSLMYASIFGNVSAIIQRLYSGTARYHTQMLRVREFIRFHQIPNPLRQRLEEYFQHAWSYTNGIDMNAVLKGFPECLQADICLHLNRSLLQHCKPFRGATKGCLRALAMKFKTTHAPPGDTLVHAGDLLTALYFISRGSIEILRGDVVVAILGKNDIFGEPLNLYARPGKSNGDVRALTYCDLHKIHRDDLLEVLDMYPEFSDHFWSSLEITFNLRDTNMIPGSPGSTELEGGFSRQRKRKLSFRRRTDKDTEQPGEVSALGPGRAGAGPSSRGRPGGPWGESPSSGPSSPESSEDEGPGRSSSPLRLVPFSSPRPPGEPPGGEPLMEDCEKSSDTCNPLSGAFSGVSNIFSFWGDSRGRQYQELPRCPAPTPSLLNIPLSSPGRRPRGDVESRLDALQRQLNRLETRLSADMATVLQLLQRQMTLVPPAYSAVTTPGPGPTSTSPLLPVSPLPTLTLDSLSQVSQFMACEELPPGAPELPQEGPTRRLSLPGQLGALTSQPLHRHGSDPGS
On the technique in general: The hERG channel carries a current that helps repolarise heart muscle cells.
With `CC(C)CCOC(=O)c1ccc(N(C)C)cc1`, the “activity change, negative = inhibition” value is -13.6% [at 35.3 µM].

In the case of `COc1cc(C(=S)N2CCOCC2)ccc1O`, the “activity change, negative = inhibition” value is 0.602% [at 35.3 µM].

`CCCCCCCCCCCCCC[P+](CCCC)(CCCC)CCCC`: the Potency was 194 nM (active) and 275 nM (active).

For `Oc1c(Cl)cc(Cl)cc1Sc1cc(Cl)cc(Cl)c1O`, the Potency entry is “inactive”.

On to `CC(=O)OCC1=C(C(=O)O)N2C(=O)[C@@H](NC(=O)Cc3cccs3)[C@H]2SC1`, for which the “activity change, negative = inhibition” value was -0.176% [at 35.3 µM].

With `CC(=O)CC(=O)Nc1ccc2[nH]c(=O)[nH]c2c1`, the “activity change, negative = inhibition” value is 1.96%.

On to `COc1nc(C)nc(Cl)c1NC1=NCCN1`, for which the “activity change, negative = inhibition” value is -0.0793% [at 35.3 µM].

With `CCOc1ccc2c(c1)C(C)=CC(C)(C)N2`, the Potency result was “inactive”.

In the case of `Oc1c(Cl)cc(Cl)c(Cl)c1Cc1c(O)c(Cl)cc(Cl)c1Cl`, the Potency entry was “inactive”.

On to `CCCCCCC(O)CCCCCCCCCCC(=O)O` (configuration not stated), for which the Potency entry was “inactive”.

For `CCC(C)(Oc1ccc(C2(c3ccc(OC(C)(CC)C(=O)O)cc3)CCCCC2)cc1)C(=O)O` (configuration not stated), the “activity change, negative = inhibition” value was 3.7% [at 35.3 µM].

Consider `CCCNC(C)C(=O)Nc1ccccc1C` (configuration not stated), for which the “activity change, negative = inhibition” value is 6.66% [at 35.3 µM].

Consider `CC(=O)N[C@@H](CS)C(=O)O`, for which the Potency result was “inactive”.

As to `O=C1NCC2(CCN(CCc3ccccc3)CC2)O1`, the “activity change, negative = inhibition” value is -0.99% [at 35.3 µM].

As to `CC(C)(C)c1ccccc1`, the “activity change, negative = inhibition” value is 7.37%.

For the molecule `CCCCOCCOC(=O)c1ccccc1C(=O)OCCOCCCC`, the “activity change, negative = inhibition” value is -17.5%.

Take `Cc1cc(Cc2cc(C)cc(C(C)(C)C)c2O)c(O)c(C(C)(C)C)c1`: the Potency is 39.1 µM (active).

With `Nc1ccc2cc3ccccc3cc2c1`, the Potency entry is “inactive”.

For `Cc1ccnc2c1NC(=O)c1cccnc1N2C1CC1`, the Potency result was “inactive”.

As to `c1cc(C(c2ccc(OCC3CO3)cc2)C(c2ccc(OCC3CO3)cc2)c2ccc(OCC3CO3)cc2)ccc1OCC1CO1` (configuration not stated), the Potency result was “inactive”.

In the case of `C=CC(=O)OCCCCCCOC(=O)C=C`, the Potency result was “inactive”.

For `O=C(Nc1ccccc1SSc1ccccc1NC(=O)c1ccccc1)c1ccccc1`, the Potency result is “inactive”.

For `O=C(Cl)c1cccc(C(=O)Cl)c1`, the Potency result is “inactive”.

Regarding `Cc1c2oc3c(C)ccc(C(=O)N[C@@H]4C(=O)N[C@H](C(C)C)C(=O)N5CCC[C@H]5C(=O)N(C)CC(=O)N(C)[C@@H](C(C)C)C(=O)O[C@@H]4C)c3nc-2c(C(=O)N[C@@H]2C(=O)N[C@H](C(C)C)C(=O)N3CCC[C@H]3C(=O)N(C)CC(=O)N(C)[C@@H](C(C)C)C(=O)O[C@@H]2C)c(N)c1=O` (I: T[dV]P[Sar][NMeV] / II: T[dV]P[Sar][NMeV]; ester I:1-I:C, II:1-II:C; linker I:N-II:N via Actinocin(9to1)), the Potency entry is “inactive”.

Turning to `BrC1CCC(Br)C(Br)CCC(Br)C(Br)CCC1Br` (configuration not stated), the Potency was 15.4 µM (active).

With `NCCO`, the Potency entry was “inactive”.

Turning to `CCc1ccc(C(c2ccc(CC)cc2)C(Cl)Cl)cc1`, the “activity change, negative = inhibition” value is -24.5%.

`CCOc1ccccc1C(N)=O`: the Potency entry is “inactive”.

As for `CCc1cc(C(C)(C)C)c(O)c(C(C)(C)C)c1`, the “activity change, negative = inhibition” value was -17.4%.

In the case of `N[C@@H]1CONC1=O`, the “activity change, negative = inhibition” value was 1.66% [at 35.3 µM].

With `CCCCCCCCCCCC[N+](C)(C)C`, the Potency was 21.9 µM (active).

For `CC(=O)OCCOCCOCCOC(C)=O`, the Potency entry was “inactive”.

`NCCCCCC(=O)O`: the “activity change, negative = inhibition” value was 2.68% [at 35.3 µM].

Take `COC(=O)/C=C/c1ccccc1`: the Potency result was “inactive”.

For `CC(C)(C)NCC(O)c1cc(O)cc(O)c1` (configuration not stated), the “activity change, negative = inhibition” value was -0.383% [at 35.3 µM].

`C=C(C)C(=O)O`: the Potency entry was “inactive”.

In a further test the target is Cytochrome P450 3A4 (Homo sapiens) (UniProt P08684). The test can be described thus: Cytochrome P450 Family 3 Subfamily A Member 4 (CYP3A4) small molecule antagonists: luciferase reporter qHTS assay (AID 1671201). To be noted: P450-Glo CYP3A4 enzyme, luciferin luminescence, 1 h; series mostly up to 115 µM; activity change, negative = inhibition: at the top concentration. The essentials: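 Proluciferin-to-luciferin conversion by CYP3A4, NADPH-regenerated, 1 h RT; luminescence read as RLU. Ketoconazole as control.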
Sequence of Cytochrome P450 3A4 (Homo sapiens) (P08684 whole entry, looked up): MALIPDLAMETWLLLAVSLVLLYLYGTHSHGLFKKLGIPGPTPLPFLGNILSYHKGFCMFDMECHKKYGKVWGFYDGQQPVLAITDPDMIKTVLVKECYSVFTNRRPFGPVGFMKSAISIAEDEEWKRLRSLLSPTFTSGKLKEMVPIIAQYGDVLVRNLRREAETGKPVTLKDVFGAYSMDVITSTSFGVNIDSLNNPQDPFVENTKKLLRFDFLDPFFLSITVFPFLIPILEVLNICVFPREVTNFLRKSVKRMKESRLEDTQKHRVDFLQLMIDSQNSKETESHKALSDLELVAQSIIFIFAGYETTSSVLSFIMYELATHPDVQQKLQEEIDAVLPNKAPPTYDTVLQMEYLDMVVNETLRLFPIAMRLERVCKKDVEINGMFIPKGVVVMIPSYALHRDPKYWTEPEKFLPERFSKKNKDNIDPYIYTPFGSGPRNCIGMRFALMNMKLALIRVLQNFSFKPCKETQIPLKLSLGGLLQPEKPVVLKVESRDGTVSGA
On the technique in general: A reporter such as luciferase makes a cellular process visible.
In the case of `CC(C)CCOC(=O)c1ccc(N(C)C)cc1`, the “activity change, negative = inhibition” value was -21.9% [at 52.9 µM].

Turning to `COc1cc(C(=S)N2CCOCC2)ccc1O`, the “activity change, negative = inhibition” value is 4.01% [at 52.9 µM].

As to `CCCCCCCCCCCCCC[P+](CCCC)(CCCC)CCCC`, the “activity change, negative = inhibition” value was -51.8%.

Regarding `Oc1c(Cl)cc(Cl)cc1Sc1cc(Cl)cc(Cl)c1O`, the Potency entry was “inactive”.

Regarding `CC(=O)OCC1=C(C(=O)O)N2C(=O)[C@@H](NC(=O)Cc3cccs3)[C@H]2SC1`, the “activity change, negative = inhibition” value is -14.7% [at 52.9 µM].

Consider `CC(=O)CC(=O)Nc1ccc2[nH]c(=O)[nH]c2c1`, for which the “activity change, negative = inhibition” value is -2.75%.

Regarding `COc1nc(C)nc(Cl)c1NC1=NCCN1`, the “activity change, negative = inhibition” value was 3.61% [at 52.9 µM].

In the case of `CCOc1ccc2c(c1)C(C)=CC(C)(C)N2`, the Potency was 12.6 µM (active) and 17.8 µM (active).

For `Oc1c(Cl)cc(Cl)c(Cl)c1Cc1c(O)c(Cl)cc(Cl)c1Cl`, the “activity change, negative = inhibition” value was -17.9% [at 52.9 µM].

For `CCCCCCC(O)CCCCCCCCCCC(=O)O` (configuration not stated), the Potency result was “inactive”.

For the molecule `CCC(C)(Oc1ccc(C2(c3ccc(OC(C)(CC)C(=O)O)cc3)CCCCC2)cc1)C(=O)O` (configuration not stated), the “activity change, negative = inhibition” value is 43.8% [at 52.9 µM].

Consider `CCCNC(C)C(=O)Nc1ccccc1C` (configuration not stated), for which the “activity change, negative = inhibition” value was 1.65% [at 52.9 µM].

With `CC(=O)N[C@@H](CS)C(=O)O`, the Potency result was “inactive”.

Regarding `O=C1NCC2(CCN(CCc3ccccc3)CC2)O1`, the “activity change, negative = inhibition” value is 12% [at 52.9 µM].

For `CC(C)(C)c1ccccc1`, the “activity change, negative = inhibition” value was -0.762%.

As for `CCCCOCCOC(=O)c1ccccc1C(=O)OCCOCCCC`, the Potency was 12.4 µM (active) and 17.8 µM (active).

As for `Cc1cc(Cc2cc(C)cc(C(C)(C)C)c2O)c(O)c(C(C)(C)C)c1`, the Potency is 5.67 µM (active) and 8.94 µM (active).

Regarding `Nc1ccc2cc3ccccc3cc2c1`, the Potency was 9.1 µM (active) and 12.6 µM (active).

As to `Cc1ccnc2c1NC(=O)c1cccnc1N2C1CC1`, the “activity change, negative = inhibition” value is -1.13% [at 52.9 µM].

For `c1cc(C(c2ccc(OCC3CO3)cc2)C(c2ccc(OCC3CO3)cc2)c2ccc(OCC3CO3)cc2)ccc1OCC1CO1` (configuration not stated), the Potency result is “inactive”.

Consider `C=CC(=O)OCCCCCCOC(=O)C=C`, for which the Potency was 40.4 µM (active).

As to `O=C(Nc1ccccc1SSc1ccccc1NC(=O)c1ccccc1)c1ccccc1`, the Potency is 2.01 µM (active) and 5.03 µM (active).

`O=C(Cl)c1cccc(C(=O)Cl)c1`: the Potency entry was “inactive”.

For `Cc1c2oc3c(C)ccc(C(=O)N[C@@H]4C(=O)N[C@H](C(C)C)C(=O)N5CCC[C@H]5C(=O)N(C)CC(=O)N(C)[C@@H](C(C)C)C(=O)O[C@@H]4C)c3nc-2c(C(=O)N[C@@H]2C(=O)N[C@H](C(C)C)C(=O)N3CCC[C@H]3C(=O)N(C)CC(=O)N(C)[C@@H](C(C)C)C(=O)O[C@@H]2C)c(N)c1=O` (I: T[dV]P[Sar][NMeV] / II: T[dV]P[Sar][NMeV]; ester I:1-I:C, II:1-II:C; linker I:N-II:N via Actinocin(9to1)), the “activity change, negative = inhibition” value is -22.4% [at 52.9 µM].

With `BrC1CCC(Br)C(Br)CCC(Br)C(Br)CCC1Br` (configuration not stated), the Potency was 1.41 µM (active) and 1.51 µM (active).

As to `NCCO`, the “activity change, negative = inhibition” value was 0.334%.

Take `CCc1ccc(C(c2ccc(CC)cc2)C(Cl)Cl)cc1`: the Potency entry was “inactive”.

Turning to `CCOc1ccccc1C(N)=O`, the Potency entry was “inactive”.

With `CCc1cc(C(C)(C)C)c(O)c(C(C)(C)C)c1`, the “activity change, negative = inhibition” value was -0.19%.

Consider `N[C@@H]1CONC1=O`, for which the “activity change, negative = inhibition” value was -0.091% [at 52.9 µM].

As for `CCCCCCCCCCCC[N+](C)(C)C`, the Potency entry was “inactive”.

In the case of `CC(=O)OCCOCCOCCOC(C)=O`, the Potency entry is “inactive”.

`NCCCCCC(=O)O`: the “activity change, negative = inhibition” value is 1.83% [at 52.9 µM].

`COC(=O)/C=C/c1ccccc1`: the Potency entry is “inactive”.

For the molecule `CC(C)(C)NCC(O)c1cc(O)cc(O)c1` (configuration not stated), the “activity change, negative = inhibition” value is 5% [at 52.9 µM].

Consider `C=C(C)C(=O)O`, for which the Potency result is “inactive”.
